Results on 28 compounds are retold here after PubChem BioAssay.

The target in the experiment is Carbonic anhydrase 2 (Homo sapiens) (UniProt P00918). As to the kind of experiment: compounds binding carbonic anhydrase 2 – biochemical, small-molecule microarray, Alexa647-labelled CAII, profiling panel (AID 1122). The note with it: CAII-A647 binding fluorescence, higher = more signal.
For the compound `C[C@@H]1ON(c2ccccc2)[C@H](c2ccccc2)[C@H]1C(=O)O`, the composite z-score stood at 0.685.
The same measure for `C[C@]1(C(=O)O)c2ccccc2C(=O)N(Cc2cc(F)cc(C(F)(F)F)c2)[C@H]1c1ccc(CO)cc1`: 0.677.
For `COCCOC(=O)N1C(=O)[C@@]2(c3cc(C#CCCO)ccc31)[C@H](c1ccccc1OCCO)N1[C@H](c3ccccc3)[C@H](c3ccccc3)OC(=O)[C@H]1[C@@H]2C(N)=O` the value was 0.578; for `O=C1[C@H]2C=C(I)[C@H](C[C@@H]2OCCCCCCO)[C@@]12CO2`, 0.751.
As to `C=CCOC(=O)[C@@H]1[C@H]2C(=O)O[C@H](c3ccccc3)[C@H](c3ccccc3)N2[C@H](c2ccc(OCCOC(=O)[C@H]3C[C@H]4C(=O)N[C@@H](CCCCN(C)C)C(=O)N4[C@H]3c3ccc(O)cc3)cc2)[C@@]12C(=O)Nc1ccc(I)cc12`, the composite z-score was found to be 0.426.
As to `O=C(NCc1ccccc1)[C@@H]1c2ccccc2C(=O)N(Cc2cc(C(F)(F)F)cc(C(F)(F)F)c2)[C@H]1c1ccc(CO)cc1`, the composite z-score turned out to be 0.185.
For `CCCC[C@H]1C[C@@H]1[C@@H]1N(C(C)=O)[C@H](c2cccc(OC)c2)CC12CC2` the value was 0.202; for `CCOC(=O)C1=CCC(c2cc3ccccc3[nH]2)N(CCN2CC(C(=O)OCC)=CCC2c2cc3ccccc3[nH]2)C1` (stereo not drawn), 0.521; for `C=C(CCCC)/C(=C/C[C@H](OC(C)=O)c1cccc(OCCO)c1)c1cnc2ccccc2c1`, 0.84.
The same measure for `CCCN1C(=O)[C@@]2(c3ccc([N+](=O)[O-])cc3)CC(=O)N(CC34CC5CC(CC(C5)C3)C4)[C@@H]2c2ccc(CO)cc21`: 0.302; for `COc1ccc(C(O)C2C=CC3C(=O)N(c4ccccc4)C(=O)C3N2Nc2ccc(C#N)cc2)cc1OCc1ccccc1` (stereo not drawn): 0.634.
For `CC(C)NC(=O)[C@@]1(c2ccc([N+](=O)[O-])cc2)CC(=O)N(CC23CC4CC(CC(C4)C2)C3)[C@@H]1c1ccc(CO)cc1` the value was 0.195; for `CC1=C([C@H](O)CCc2ccccc2)[C@H](CO)n2c(=O)n(-c3ccccc3)c(=O)n2C1`, -0.3; for `O=C(NC1CC1)[C@@H]1c2ccccc2C(=O)N(Cc2cc(C(F)(F)F)cc(C(F)(F)F)c2)[C@H]1c1ccc(CO)cc1`, 0.679.
Consider `COC(=O)[C@@]1(Cc2ccccc2)N=C(c2ccc(OCCCO)cc2)O[C@H]1c1ccccc1CN=[N+]=[N-]`, for which the composite z-score is 0.6.
The same measure for `O=C1c2ccccc2[C@@]2(Cc3ccccc3N(Cc3ccccc3)C2=O)[C@H](c2ccc(CO)cc2)N1Cc1ccccc1Cl`: -0.391; for `CC(C)C[C@H]1NC(=O)C([C@@H](C)OCc2ccccc2)NC(=O)[C@@]23C(=O)N[C@@H](Cc4ccccc4)C2[C@H](C)[C@@]2(C)O[C@H]2C3/C=C/C/C=C\CNC1=O` (stereo partly drawn): 0.412; for `CC(C)=CCCC(C)=CC(O)C1C=CC2C(=O)NC(=O)C2N1Nc1ccc(Cl)cc1Cl` (stereo not drawn): 0.596.
On to `CCCCC(=C=CC[C@H](O)c1ccc(CO)o1)CCO`, for which the composite z-score is 0.54.
Take `CCOC(=O)C1=CC[C@@H](c2ccccc2)N(S(=O)(=O)c2ccc(C)cc2)[C@H]1c1ccccc1I`: the composite z-score amounted to 0.649.
For `[N-]=[N+]=Nc1ccccc1[C@@H]1OC(c2ccc(OCCCO)cc2)=N[C@]1(CCS(=O)(=O)c1ccccc1)C(=O)NCC(O)CO` (stereo partly drawn) the value was 0.564; for `N#Cc1ccc(NN2C(C(O)C3CC=CCC3)C=CC3C(=O)N(c4ccccc4)C(=O)C32)cc1` (stereo not drawn), 0.486; for `CC(C)C[C@@H]1NC(=O)[C@@]23C(=O)N[C@@H](Cc4ccccc4)C2[C@H](C)[C@@]2(C)O[C@H]2C3/C=C/C/C=C\CNC(=O)CNC1=O` (stereo partly drawn), 0.719.
In turn, `COc1ccc([Si](C)(C)[C@H]2[C@H](CC(=O)N3CCC[C@H]3CO)O[C@@]3(C(=O)N(Cc4ccc(N5CCCCC5=O)cc4)c4ccccc43)[C@@H]2C)cc1` displayed a composite z-score of 0.292.
For `C=CCC(OC(C)=O)[C@@H]1[C@@H](N(Cc2cccc3ccccc23)C(=O)Cc2ccc(OC)cc2)c2cc(OCCCO)ccc2N1C(=O)c1ccc2ccccc2c1` (stereo partly drawn) the value was 0.331; for `NC(=O)NCC#Cc1ccc2c(c1)[C@]1(C(=O)N2)[C@H](c2ccc(OCCO)cc2)N2[C@H](c3ccccc3)[C@H](c3ccccc3)OC(=O)[C@H]2[C@@H]1C(=O)O`, 0.256.
`O=C1O[C@H](c2ccccc2)[C@H](c2ccccc2)N2[C@H]1[C@@H](C(=O)N1CCN(c3ncccn3)CC1)[C@]1(C(=O)Nc3ccc(C#CCCO)cc31)[C@H]2c1ccc(O)cc1` had a composite z-score of 0.413.
The same measure for `C=C(CCCC)/C(=C/C[C@H](OC(=O)c1ccncc1)c1cccc(OCCO)c1)c1cnc2ccccc2c1`: 0.861.
